# ELG1 DNA repair: blocks ELG1-dependent DNA repair in HEK293T cells; AID 504467; 330,000 compounds, 2.3% hits; HEK293T ELG1-luciferase reporter, luminescence, 16 h; DNA damage induced by 5-fluorouridine; Potency, µM (series often up to 46.1 µM), without a hit: top-dose activity change, negative = inhibition, usual class: inhibitors; note: nearly all actives have a fitted effect of over 55% in size
#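 Luminescence from the luciferase reporter, measured 30 min after ONE-Glo reagent at room temperature, was the read-out. Beforehand, 2,000 cells per well were exposed for 16 hr at 37 °C to 5-fluorouridine together with compound or vehicle.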
# TDP1 cell CPT: growth inhibition of DT40 Tdp1-/-;hTDP1 cells with camptothecin (screen for TDP1 inhibitors). Potency, µM (highest dose often 46.2 µM), for the others: top-dose activity change, negative = growth inhibition, most hits filed as inhibitors. chicken DT40 Tdp1-/-;hTDP1 cells + 20 nM CPT, ATP luminescence, 48 h. 420,000 compounds, 12% hits. AID 686979; note: nearly all actives have a fitted effect of over 55% in size
#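 Chicken DT40 Tdp1-/- cells complemented with human TDP1, 400 cells/well, exposed to compounds plus 20 nM camptothecin for at least 48 h at 37 C; viability read as ATP content by CellTiter-Glo luminescence.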
# VP16 counter: inhibits Gal4-VP16 luciferase reporter, ROR gamma counter-screen | Drosophila S2 Gal4-VP16 UAS-luciferase, luminescence, 20 h | Potency, µM (titrated, usually from 53.6 µM), inactives show at the top dose activity, negative = inhibition, usual class: inhibitors | 310,000 compounds, 3.5% hits | AID 2546;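 note: Gal4-VP16 expression switched on by copper sulfate through the metallothionein promoter; nearly all actives have a fitted effect of over 50% in size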
# RORgamma inh: blocks mouse ROR gamma transcriptional activity | AID 2551 | 310,000 compounds, 5.4% hits | Drosophila S2 Gal4-RORgamma UAS-luciferase reporter, 20 h | Potency, µM (doses to about 53.6 µM), for inactives: top-dose activity change, negative = inhibition, usual class: inhibitors; note: nearly all actives have a fitted effect of over 60% in size
#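 Luminescence from a UAS-regulated Photinus luciferase reporter in stably transfected Drosophila Schneider cells is measured; decreased signal marks ROR gamma inhibition. Fusion expression is induced by 700 uM copper sulfate for 20 hr.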
# DT40 TDP1 no CPT: qHTS for Inhibitors of human tyrosyl-DNA phosphodiesterase 1 (TDP1): qHTS in cells in absence of CPT; AID 686978, 2013; DT40 Tdp1-/- hTDP1 cells, no CPT, ATP luminescence, 48 h; 420,000 compounds, 15% hits; Potency, µM (top dose mostly 46.2 µM), for inactives: top-dose activity change, negative = growth inhibition, most hits filed as inhibitors; note: nearly all actives have a fitted effect of over 55% in size
#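 Chicken DT40 Tdp1-/- cells stably complemented with human TDP1 were seeded at 400 cells/well with DMSO in place of 20 nM camptothecin. After compound pinning, cells grew at least 48 hr at 37 °C; viability read by CellTiter-Glo luminescence.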
# ALOX12 inh: inhibitors of human 12S-lipoxygenase ALOX12. Potency, µM (highest dose often 108 µM), without a hit: at the top dose activity change, negative = inhibition, usual class: inhibitors. P18054. 580,000 compounds, 1.1% hits. AID 1671190. purified 12hLO, xylenol orange hydroperoxide absorbance
# Target sequence (P18054 whole entry, looked up): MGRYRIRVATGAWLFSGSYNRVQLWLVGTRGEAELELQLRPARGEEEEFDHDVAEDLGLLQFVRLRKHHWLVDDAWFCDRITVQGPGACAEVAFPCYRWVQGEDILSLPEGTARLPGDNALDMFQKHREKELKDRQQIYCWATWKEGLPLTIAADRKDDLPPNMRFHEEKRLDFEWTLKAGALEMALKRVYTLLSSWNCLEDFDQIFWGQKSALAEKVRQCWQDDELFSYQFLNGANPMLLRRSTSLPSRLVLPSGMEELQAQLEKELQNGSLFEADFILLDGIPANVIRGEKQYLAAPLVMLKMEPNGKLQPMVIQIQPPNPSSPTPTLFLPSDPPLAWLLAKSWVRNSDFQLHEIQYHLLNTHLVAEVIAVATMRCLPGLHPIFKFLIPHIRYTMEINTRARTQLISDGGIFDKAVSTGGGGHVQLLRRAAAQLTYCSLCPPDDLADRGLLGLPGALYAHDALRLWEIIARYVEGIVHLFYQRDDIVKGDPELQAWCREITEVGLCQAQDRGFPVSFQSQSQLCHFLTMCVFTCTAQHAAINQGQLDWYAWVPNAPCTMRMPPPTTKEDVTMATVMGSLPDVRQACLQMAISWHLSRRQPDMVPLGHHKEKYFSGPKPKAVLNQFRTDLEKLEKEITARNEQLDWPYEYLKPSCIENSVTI
#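 Purified human 12hLO (150 nM final) in 25 mM Hepes, 0.01% Triton X-100, pH 7.0 was preincubated 15 min at room temperature with compound. Then 40 uM arachidonic acid was added, 30 min. Hydroperoxide was read by Fe-XO absorbance ratio 573/405 nm.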
# * hit, by the source's call; ? = inconclusive; . = no result given; [ ] = another dose, or the depositor's remark. Sampled rows, rich in hits. Any-hit rate of the full collection: about 15%. Calls come from the whole dose curve; as a rule, active = well fitted curve in the direction sought with a large enough effect; inconclusive = small, poorly fitted or top-dose-only effect, or another doubt; inactive = no such curve, though single readings can be large; an effect the other way counts as inactive or inconclusive. % is set by controls: 0 for no effect and ±100 for the full control effect; potency is the fitted concentration of half-maximal effect.
SMILES,ELG1 DNA repair,TDP1 cell CPT,VP16 counter,RORgamma inh,DT40 TDP1 no CPT,ALOX12 inh
CC(=O)N1CCCc2cc(S(=O)(=O)Nc3ccc(C)c(F)c3)ccc21,.,?,.,.,16.4µM*,-5.2%
O=C(COc1ccc(Cl)cc1Cl)NC(=O)N1CCCCC1,?,9.5%,?,?,-13.0%,18.8%
O=C(O)c1c[nH]c2ncccc12,.,.,.,.,.,3.0%
Cc1ccc(-c2[nH]nc(N)c2N=Nc2ccccc2C)cc1,3.6%,?,-5.0%,-22.9%,?,12.9%
Cc1cc(/C(=N\O)C(C)(C)NO)ccc1Cl,.,.,.,.,.,-48.4%
CC(=O)N(C1CC1)C1CCOC2(CCN(C(=O)c3n[nH]c4ccccc34)CC2)C1 (stereo not drawn),.,.,.,.,.,2.8%
COc1ccc(C(=O)N(c2ccc(OC)cc2)S(=O)(=O)c2cccs2)cc1,0.7%,?,3.1%,20.3%,?,-6.8%
CCN1C(=O)C(=Cc2cccc(OC)c2Oc2ccc([N+](=O)[O-])cc2[N+](=O)[O-])SC1=S,?,1.46µM*,?,?,1.46µM*,-24.4%
COC(=O)c1cn(C(=O)c2cc(C)cc(C)c2)c2ccccc12,5.3%,?,3.4%,10.8%,?,-1.1%
COC(=O)c1ccc(C(NC(=O)OCc2ccccc2)/C(F)=C/[C@@H](C)C(=O)NCc2ccc(-c3ccccc3)cc2)cc1 (stereo partly drawn),24.8%,16.4µM*,-19.7%,41.8%,?,.
Cc1ccc(-c2[nH]nc(N)c2N=Nc2cccc(Cl)c2C)cc1,?,?,?,?,13µM*,0.0%
CCCS(=O)(=O)N1CCN(CC2CC=CCC2)CC1 (stereo not drawn),13.3%,-12.7%,-5.6%,3.5%,-5.0%,-26.9%
CC(Oc1ccc(Cl)cc1Cl)c1nc(-c2ccc(NC(=O)c3ccco3)cc2)no1 (stereo not drawn),?,23.1µM*,-15.0%,34.7%,16.4µM*,0.0%
COc1ccccc1N1CCN(C(=O)c2ccc(CN3CCOCC3)cc2)CC1,0.9%,?,-1.6%,-4.0%,?,-1.1%
Cc1onc(-c2ccccc2)c1C(=O)OCC(=O)c1ccc(F)cc1,.,?,.,.,23.1µM*,-16.8%
CCC(C)C(=O)NCc1cc2c(nc1OC)CN(CCc1ccccn1)C2=O (stereo not drawn),.,.,.,.,.,34.1%
O=C(NCCN1CCOCC1)c1cccc2c1C(=O)c1ccc(N3CCCC3)cc1S2(=O)=O,?,5.0%,.,.,-6.8%,-14.7%
Cc1cc(C)cc(NC(=O)N2CCN(c3cc(-c4noc(C)n4)ccc3C)CC2)c1,.,?,.,.,?,-3.2%
CCOC(=O)C1CCN(Cc2cn3c(-c4ccc(OC)cc4)nnc3s2)CC1,.,20.6µM*,.,.,?,-2.8%
COC(=O)c1sc(=S)n(-c2cccc(C)c2C)c1N,.,.,.,.,.,3.4%
Cc1cnc(C(=O)NC2C[C@H]3CC[C@@H](C2)N3C(=O)c2sccc2C)cn1 (stereo partly drawn),.,.,.,.,.,25.8%
CC(=O)Nc1ccc(C(=O)Nc2ccc3c(c2)N(C2CCCC2)C(=O)c2ccccc2S3)cc1,.,20.6µM*,.,.,16.4µM*,-17.0%
CCC(COC)Oc1cc(NCc2ccccc2)c2ncn(C(C)C)c2c1 (stereo not drawn),18.3µM*,25.9µM*,.,.,18.4µM*,-47.2%
CCc1nc2c(OCc3ccccc3C(=O)OC)cccn2c1N(C)C(=O)CC(C)C,.,16.4µM*,.,.,13µM*,?
Cc1sc2ncnc(N3CCC(C(=O)N(C)CC(=O)Nc4ccccc4Br)CC3)c2c1C,?,?,-6.4%,1.4%,?,4.6%
